The source of these data is PubChem BioAssay (NCI).

About 83,000 compounds went through this panel and 20% of them were active in at least one assay; those are over-represented in the sample as a whole.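 Single-concentration screen, 48 h exposure, 96-well plates. Endpoint: percent growth. Below 10 = active.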 A number with no mark means an inactive call. Calls of active or inactive are those of the source.

In the assay the test system is HL-60(TB) leukemia. The assay can be described thus: NCI-60 one-dose screen, 48 h (100 = growth as untreated, 0 = no growth, -100 = all killed). The settings on record: 10 µM unless noted.
With `COc1cc2cc3c(nc2cc1OC)CCN3Cc1ccc(NC(=O)c2ccc(Cl)c(C(F)(F)F)c2)cc1`, the growth is 99.5%.

As to `O=C(Nc1ccccc1O)c1ccc(CNc2ccnc(C(F)(F)F)c2)cc1`, the growth was -32.9% (active).

As to `O=C(Nc1ccc2c(c1)OCO2)C(=O)c1c[nH]c2cc(F)ccc12`, the growth was 53.5%.

As for `COc1ccc2c3c(c4ccccc4cc13)C(=O)N(CCN(C)CCN)C2=O`, the growth is -58.1% (active). For `N#Cc1c(N)nc(NCCO)nc1-c1ccc(F)cc1`, the growth is 93.6%. Regarding `COc1ccc(C2CC(=O)c3c(O)cc(OC4OC(COC5OC(C)C(O)C(O)C5O)C(O)C(O)C4O)cc3O2)cc1O` (stereo unspecified), the growth was 131%. Consider `Cc1ccc(C(c2c(O)c3cc(Br)ccc3[nH]c2=O)c2c(O)c3cc(Br)ccc3[nH]c2=O)cc1`, for which the growth is 92.2%. Turning to `COc1ccc(C(c2ccc(OCCN(C)C)cc2)c2cc3ccccc3c3ccccc23)cc1` (stereo unspecified), the growth was 3.59% (active). Take `Nc1[nH]c(=S)nc2oc(-c3ccccc3)c(-c3ccccc3)c12`: the growth is 90.5%. With `N=C(N)c1ccc(-c2ccc(-c3cc(Cl)cc(Cl)c3)s2)nc1`, the growth was -7.02% (active). As to `O=C(CCc1nnc(Cn2ccnc2)o1)c1nc2ccccc2[nH]1`, the growth was 106%. Turning to `CS(=O)(=O)CCNCc1ccc(-c2ccc3ncnc(Nc4ccc(OCc5cccc(F)c5)c(Cl)c4)c3c2)o1`, the growth was 20.3%. Take `CNC(=O)c1cccc(Cn2nc(C)c(NC(=O)c3ccc(COc4ccc(C(F)(F)F)cc4C)cc3)c2C)c1`: the growth was 47.1%. Take `CCOc1ccc(S(=O)(=O)Nc2ccc3c(c2)N(S(=O)(=O)CC)CCC3)cc1`: the growth was 77.1%.

Regarding `Nc1cc(N)c2nc(NCCc3ccc(Cl)c(Cl)c3)cnc2c1`, the growth was -74.3% (active). Consider `NC(=S)N/N=C1\c2ccccc2-c2c(F)c(F)c(F)c(F)c21`, for which the growth is 44.4%. Consider `Cc1cc(NN=C(c2ccc(O)cc2)c2ccc(O)cc2)c([N+](=O)[O-])cc1[N+](=O)[O-]`, for which the growth is 66.9%. The result for `CCN(CC)CCC(CNc1c(C)cnc2cc(Cl)ccc12)c1ccc(Cl)c(Cl)c1` (stereo unspecified) reads 51.5%; that for `COc1cc(C2CC(=O)Nc3c2c(C)nn3-c2nc3ccccc3[nH]2)cc2c1OCC(=O)N2` (stereo unspecified), 77.4%.

For the compound `Cc1nc(Nc2cn[nH]c2C(=O)Nc2ccc(CN3CCN(C)CC3)cc2)c2ccsc2n1`, the growth was 113%. With `CCOC(=O)c1cnc2cc(Cl)c(F)cc2c1Nc1cccc(NS(C)(=O)=O)c1`, the growth was 105%.

With `COc1cc2ncnc(Nc3ccc(S(=O)(=O)Nc4cc(C)on4)cc3)c2cc1OCCCN1CCOCC1`, the growth was 101%.

In the case of `COc1ccc(-n2nnnc2-c2cn[nH]c2C(F)(F)F)cc1`, the growth is 98.3%. `CC(=O)n1c(-c2ccc(Cl)c(Cl)c2)cn(-c2ccc(Cl)cc2)c1=O`: the growth is 64.8%.

Take `OC(c1cccc(C(F)(F)F)c1)c1cnccc1NC1CCCCCC1` (stereo unspecified): the growth is -30.7% (active). Turning to `COc1cc(Cl)cc(-c2nn(-c3cccc(NC(=O)Nc4cc(C(F)(F)F)cc(C(F)(F)F)c4)c3)cc2-c2ccncc2)c1`, the growth was -20.1% (active).
